From PubChem BioAssay (EPA / NIEHS)
Activity calls are given as the source filed them. How the source made its calls: active means hit-call score of the fitted dose curve at least 0.9, where 1 is the maximum; inactive means score below 0.9.

Assays:
Conditions in all cases: mRNA level, 48 h; actives raise or lower the signal
[1] = read-out: Heat shock 70 kDa protein 1 (HSPA1A), gene 3303; test: LTEA_HepaRG_HSPA1A: Life Technologies and Expression Analysis (LTEA) Assay for Heat shock 70 kDa protein 1 (HSPA1A) using HepaRG (AID 2283502)
In short: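 HSPA1A induction in human HepaRG liver cells is measured after 48 h of chemical treatment (100 uM maximum, 0.5% DMSO vehicle). Expression comes from qRT-PCR normalized to endogenous controls.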

[2] = read-out: Hypoxia-inducible factor 1-alpha (Homo sapiens) (UniProt Q16665); test: LTEA_HepaRG_HIF1A: Life Technologies and Expression Analysis (LTEA) Assay for Hypoxia-inducible factor 1 (HIF1A) Trancription factor using HepaRG (AID 2283503)
In short: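 HepaRG, 48 h exposure, 8-pt half-log series from 100 uM, 0.5% DMSO vehicle, duplicates. Readout: HIF1A transcript by qRT-PCR (Fluidigm array), housekeeping-normalised. Bidirectional curve fit vs DMSO baseline.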

[3] = read-out: 3-Hydroxy-3-Methylglutaryl-CoA Synthase 2 (HMGCS2), HMGCS2 (gene 3158); test: LTEA_HepaRG_HMGCS2: Life Technologies and Expression Analysis (LTEA) Assay for 3-Hydroxy-3-Methylglutaryl-CoA Synthase 2 (HMGCS2) using HepaRG (AID 2283504)
In short: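 HepaRG, plated 48 h then switched to serum-free induction media; cmpd 8-pt, max 100 uM, 1/2-log, 0.5% DMSO, n=2, 48 h. HMGCS2 mRNA by Fluidigm TaqMan qRT-PCR, ACTB/GAPDH/POLR2A norm; bidirectional fit vs DMSO.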

[4] = read-out: HGF (gene 3082); test: LTEA_HepaRG_HGF: Life Technologies and Expression Analysis (LTEA) Assay for Hepatocyte Growth Facto (HGF) using HepaRG (AID 2283505)
In short: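 Read-out is HGF transcript level by qRT-PCR, normalized to three housekeeping genes, fitted bidirectionally against 0.5% DMSO vehicle. Human HepaRG cells received test chemicals for 48 h at up to 100 uM.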

[5] = read-out: Insulin Like Growth Factor 1 (IGF1), IGF1 (gene 3479); test: LTEA_HepaRG_IGF1: Life Technologies and Expression Analysis (LTEA) Assay for Insulin Like Growth Factor 1 (IGF1) using HepaRG (AID 2283506)
In short: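 Using human HepaRG liver cells, IGF1 transcript induction or suppression is measured 48 h after dosing across eight concentrations capped at 100 uM. Values derive from bidirectional concentration-response fitting with DMSO as baseline.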

[6] = read-out: Intercellular Adhesion Molecule 1 (ICAM1), ICAM1 (gene 3383); test: LTEA_HepaRG_ICAM1: Life Technologies and Expression Analysis (LTEA) Assay for Intercellular Adhesion Molecule 1 (ICAM1) using HepaRG (AID 2283507)
In short: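 Readout is qRT-PCR mRNA level, normalized to three housekeeping genes and fitted bidirectionally against 0.5% DMSO vehicle. Human HepaRG cultures received compound for 48 h, top concentration 100 uM with half-log dilutions.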

[7] = read-out: Insulin-like growth factor-binding protein 1 (IGFBP1), IGFBP1 (gene 3484); test: LTEA_HepaRG_IGFBP1: Life Technologies and Expression Analysis (LTEA) Assay for Insulin-like growth factor-binding protein 1 (IGFBP1) using HepaRG (AID 2283508)
In short: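 Thawed HepaRG cells are plated for 48 h, switched to serum-free induction medium, then dosed in duplicate for another 48 h (100 uM top, half-log steps). Lysates in RLT go to qRT-PCR, and gain or loss of signal is fitted relative to vehicle.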

[8] = read-out: Interleukin 6 (IL6), IL6 (gene 3569); test: LTEA_HepaRG_IL6: Life Technologies and Expression Analysis (LTEA) Assay for Interleukin 6 (IL6) using HepaRG (AID 2283509)
In short: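 Differentiated human HepaRG cells, plated 48 h then switched to serum-free induction medium, were exposed in duplicate for 48 h to eight half-log concentrations up to 100 uM in 0.5% DMSO. IL6 mRNA measured by qRT-PCR, normalized to ACTB/GAPDH/POLR2A.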

[9] = read-out: Interleukin 6 Receptor (IL6R), IL6R (gene 3570); test: LTEA_HepaRG_IL6R: Life Technologies and Expression Analysis (LTEA) Assay for Interleukin 6 Receptor (IL6R) using HepaRG (AID 2283510)
In short: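 Concentration-response in human liver HepaRG cells: eight concentrations from 100 uM downward by half-logs, 48 h exposure, 0.5% DMSO vehicle. IL6R mRNA change measured by qRT-PCR and fitted in both directions relative to vehicle.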

[10] = read-out: Potassium channel subfamily K member 1 (KCNK1), KCNK1 (gene 3775); test: LTEA_HepaRG_KCNK1: Life Technologies and Expression Analysis (LTEA) Assay for Potassium channel subfamily K member 1 (KCNK1) using HepaRG (AID 2283511)
In short: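 Differentiated human HepaRG cells in serum-free induction medium were exposed in duplicate for 48 h to 8 half-log concentrations up to 100 uM in 0.5% DMSO. KCNK1 mRNA was measured by TaqMan qRT-PCR, normalized to ACTB, GAPDH and POLR2A, and fitted bidirectionally versus DMSO.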

[11] = read-out: Keratin 19 (KRT19), KRT19 (gene 3880); test: LTEA_HepaRG_KRT19: Life Technologies and Expression Analysis (LTEA) Assay for Keratin 19 (KRT19) using HepaRG (AID 2283512)
In short: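 KRT19 transcript levels, measured by Fluidigm qRT-PCR against three housekeeping genes, are fitted for gain or loss of signal relative to DMSO. Human HepaRG cells receive test chemicals (top 100 uM, half-log steps, 0.5% DMSO) for 48 hours.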

[12] = read-out: JUN Transcription Factor, JUN (gene 3725); test: LTEA_HepaRG_JUN: Life Technologies and Expression Analysis (LTEA) Assay for JUN Transcription Factor using HepaRG (AID 2283513)
In short: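 Human HepaRG liver cells receive test chemicals in 0.5% DMSO for 48 h across an eight-point range topping at 100 uM. Expression changes in JUN are scored in both directions against the DMSO vehicle.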

[13] = read-out: Lipase C (LIPC), LIPC (gene 3990); test: LTEA_HepaRG_LIPC: Life Technologies and Expression Analysis (LTEA) Assay for Lipase C (LIPC) using HepaRG (AID 2283514)
In short: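 Differentiated human HepaRG cells in serum-free induction medium were exposed in duplicate for 48 h to eight concentrations (top 100 uM, half-log steps, 0.5% DMSO). LIPC mRNA was quantified by TaqMan qRT-PCR, normalized to ACTB, GAPDH and POLR2A, with bidirectional fitting versus DMSO.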

[14] = read-out: Lipoprotein lipase (LPL), LPL (gene 4023); test: LTEA_HepaRG_LPL: Life Technologies and Expression Analysis (LTEA) Assay for Lipoprotein lipase (LPL) using HepaRG (AID 2283515)
In short: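 Differentiated human HepaRG cells in serum-free induction medium were exposed in duplicate for 48 h to eight half-log concentrations (top 100 uM) in 0.5% DMSO. LPL mRNA was quantified by TaqMan qRT-PCR, normalized to ACTB, GAPDH and POLR2A.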

[15] = read-out: MicroRNA 122 (MIR122), gene 406906; test: LTEA_HepaRG_MIR122: Life Technologies and Expression Analysis (LTEA) Assay for MicroRNA 122 (MIR122) using HepaRG (AID 2283516); further: the transcript read is the microRNA miR-122
In short: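 HepaRG, 48 h exposure, 8-pt half-log from 100 uM, 0.5% DMSO; TaqMan qRT-PCR; bidirectional fit vs DMSO.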

[16] = read-out: MYC, MYC (gene 4609); test: LTEA_HepaRG_MYC: Life Technologies and Expression Analysis (LTEA) Assay for MYC using HepaRG (AID 2283518)
In short: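 HepaRG, ~100,000 cells/well, collagen I; 48 h plating; serum-free induction medium; 48 h dosing, duplicate, 100 uM top, half-log, 0.5% DMSO; total RNA → qRT-PCR MYC; gain/loss fit vs DMSO.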

[17] = read-out: matrix metalloproteinase-3 (MMP3), MMP3 (gene 4314); test: LTEA_HepaRG_MMP3: Life Technologies and Expression Analysis (LTEA) Assay for matrix metalloproteinase-3 (MMP3) using HepaRG (AID 2283519)
In short: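 Differentiated human HepaRG cells, plated 48 h on collagen I, were exposed in duplicate for 48 h in serum-free induction medium to eight half-log concentrations up to 100 uM in 0.5% DMSO. MMP3 mRNA was quantified by TaqMan qRT-PCR, normalised to ACTB, GAPDH and POLR2A.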

[18] = read-out: Paternally Expressed 10 (PEG10), PEG10 (gene 23089); test: LTEA_HepaRG_PEG10: Life Technologies and Expression Analysis (LTEA) Assay for Paternally Expressed 10 (PEG10) using HepaRG (AID 2283520);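 on AC50: PEG10 transcript by qRT-PCR normalised to ACTB GAPDH and POLR2A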
In short: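 Chemicals tested on HepaRG cells for 48 h, highest concentration 100 uM. PEG10 expression assessed by qRT-PCR relative to DMSO control.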

[19] = read-out: Nuclear factor NF-kappa-B p105 subunit (Homo sapiens) (UniProt P19838); test: LTEA_HepaRG_NFKB1: Life Technologies and Expression Analysis (LTEA) Assay for Nuclear Factor Kappa B Subunit 1 (NFKB1) using HepaRG (AID 2283521);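 further: TaqMan qRT-PCR transcript normalised to ACTB GAPDH and POLR2A housekeeping genes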
In short: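 Differentiated human HepaRG cells were exposed for 48 h in serum-free induction medium to eight concentrations (top 100 uM, half-log steps, 0.5% DMSO), in duplicate. NFKB1 mRNA was measured by TaqMan qRT-PCR, normalized to ACTB/GAPDH/POLR2A, and fitted bidirectionally against DMSO.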

[20] = read-out: matrix metalloproteinase-10 (MMP10), MMP10 (gene 4319); test: LTEA_HepaRG_MMP10: Life Technologies and Expression Analysis (LTEA) Assay for matrix metalloproteinase-10 (MMP10) using HepaRG (AID 2283517)
In short: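 HepaRG, collagen I, ~100,000 cells/well; serum-free induction medium; 48 h exposure, duplicate, 8-pt half-log to 100 uM, 0.5% DMSO. Readout: TaqMan qRT-PCR, normalized to ACTB/GAPDH/POLR2A; bidirectional fit vs DMSO.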

Measured: AC50

Chain of Nuclear factor NF-kappa-B p105 subunit (Homo sapiens) (P19838 whole entry, looked up): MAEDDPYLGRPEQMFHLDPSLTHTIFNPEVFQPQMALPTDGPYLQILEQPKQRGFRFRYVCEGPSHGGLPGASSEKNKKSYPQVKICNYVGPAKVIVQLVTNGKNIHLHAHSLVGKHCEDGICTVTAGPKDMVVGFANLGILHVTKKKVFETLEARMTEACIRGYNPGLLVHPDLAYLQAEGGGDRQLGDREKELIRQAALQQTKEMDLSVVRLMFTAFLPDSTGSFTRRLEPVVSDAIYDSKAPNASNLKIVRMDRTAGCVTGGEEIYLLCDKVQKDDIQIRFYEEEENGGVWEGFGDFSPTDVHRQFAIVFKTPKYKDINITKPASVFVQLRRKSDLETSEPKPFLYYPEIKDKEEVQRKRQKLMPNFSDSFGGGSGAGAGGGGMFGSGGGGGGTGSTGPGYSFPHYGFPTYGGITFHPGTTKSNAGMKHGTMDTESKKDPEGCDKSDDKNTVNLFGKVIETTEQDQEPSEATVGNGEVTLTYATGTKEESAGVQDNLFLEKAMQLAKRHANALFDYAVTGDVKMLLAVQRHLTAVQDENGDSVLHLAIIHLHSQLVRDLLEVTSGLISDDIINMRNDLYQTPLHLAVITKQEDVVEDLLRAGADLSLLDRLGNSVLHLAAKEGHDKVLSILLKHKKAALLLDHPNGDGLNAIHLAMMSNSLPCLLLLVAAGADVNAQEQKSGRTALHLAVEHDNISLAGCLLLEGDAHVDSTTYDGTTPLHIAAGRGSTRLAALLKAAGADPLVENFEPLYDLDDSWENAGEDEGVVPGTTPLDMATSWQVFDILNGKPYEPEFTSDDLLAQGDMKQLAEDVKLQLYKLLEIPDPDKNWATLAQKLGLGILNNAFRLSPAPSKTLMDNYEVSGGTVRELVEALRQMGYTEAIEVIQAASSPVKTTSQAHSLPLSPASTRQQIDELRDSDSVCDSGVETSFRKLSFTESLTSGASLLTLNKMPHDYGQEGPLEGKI
Chain of Hypoxia-inducible factor 1-alpha (Homo sapiens) (Q16665 whole entry, looked up): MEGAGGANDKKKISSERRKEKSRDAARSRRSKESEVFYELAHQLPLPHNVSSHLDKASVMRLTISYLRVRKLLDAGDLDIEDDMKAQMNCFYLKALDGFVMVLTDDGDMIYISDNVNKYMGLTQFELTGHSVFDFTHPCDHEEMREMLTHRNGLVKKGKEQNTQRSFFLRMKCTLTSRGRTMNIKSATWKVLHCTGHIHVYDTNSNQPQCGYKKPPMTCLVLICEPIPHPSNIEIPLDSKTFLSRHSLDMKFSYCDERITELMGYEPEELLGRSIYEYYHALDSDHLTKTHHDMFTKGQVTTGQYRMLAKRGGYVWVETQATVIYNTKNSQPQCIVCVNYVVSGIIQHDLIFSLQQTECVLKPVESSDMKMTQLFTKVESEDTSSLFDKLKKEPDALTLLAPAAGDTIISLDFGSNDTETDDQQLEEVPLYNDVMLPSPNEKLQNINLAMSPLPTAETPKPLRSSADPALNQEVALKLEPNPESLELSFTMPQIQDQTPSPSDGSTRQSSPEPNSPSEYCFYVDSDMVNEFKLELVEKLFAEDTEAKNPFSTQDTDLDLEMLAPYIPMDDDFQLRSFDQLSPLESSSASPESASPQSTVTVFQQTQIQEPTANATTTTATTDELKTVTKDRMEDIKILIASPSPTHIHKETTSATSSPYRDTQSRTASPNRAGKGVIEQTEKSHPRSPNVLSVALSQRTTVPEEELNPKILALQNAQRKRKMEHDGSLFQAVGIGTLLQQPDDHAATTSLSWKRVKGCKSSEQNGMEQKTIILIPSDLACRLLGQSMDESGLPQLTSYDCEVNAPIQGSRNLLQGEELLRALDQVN

COCC(C)OCC(C)OCC(C)O (stereo not drawn)
not listed: [20]
inactive: all other assays above

CCCCCCCCCC(=O)O
inactive: all assays above

CCCCOC(=O)c1ccc(O)cc1
not listed: [1] | [2] | [19]
inactive: all other assays above

CCN(Cc1cccc(S(=O)(=O)O)c1)c1ccc(C(=C2C=CC(=[N+](CC)Cc3cccc(S(=O)(=O)O)c3)C=C2)c2ccccc2S(=O)(=O)[O-])cc1
not listed: [1]
inactive: all other assays above

Clc1cc(Cl)c2c(c1)N=C1CCCCCN1C2
active: [5] 5.03 µM | [7] 15.5 µM
not listed: [1]
inactive: all other assays above

Cc1cccc2ccccc12
not listed: [1]
inactive: all other assays above

CCCCCCCCCCCCO
not listed: [1] | [19] | [20]
inactive: all other assays above

c1ccc2ccccc2c1
not listed: [1] | [20]
inactive: all other assays above

C[C@]12CC[C@@H]3c4ccc(O)cc4CC[C@H]3[C@@H]1CC[C@H]2O
active: [3] 82.2 µM | [5] 50 µM | [13] 81.9 µM | [18] 50 µM
not listed: [1] | [2] | [19] | [20]
inactive: all other assays above

C[C@]12CC[C@@H]3c4ccc(O)cc4CC[C@H]3[C@@H]1CCC2=O
active: [3] 72.7 µM | [5] 50 µM
not listed: [1] | [13] | [20]
inactive: all other assays above

Cc1cc(F)ccc1-c1cc(N2CC[C@@H](O)[C@H]2CO)ncc1N(C)C(=O)C(C)(C)c1cc(C(F)(F)F)cc(C(F)(F)F)c1
inactive: [4] | [9] | [10] | [11] | [17] | [18] | [19]
active: [2] 74.6 µM | [3] 19.7 µM | [5] 17.3 µM | [6] 22.4 µM | [7] 70.5 µM | [8] 48.6 µM | [12] 74.8 µM | [13] 18.6 µM | [14] 48.8 µM | [15] 9.28 µM | [16] 17.3 µM

CCCCCCCCCCCC[N+](C)(C)C
active: [2] 83.3 µM | [3] 95.9 µM | [4] 90.1 µM | [5] 77.5 µM | [6] 76.4 µM | [7] 84.2 µM | [8] 77.8 µM | [10] 64.7 µM | [11] 50 µM | [12] 82.8 µM | [13] 89.2 µM | [14] 82 µM | [15] 75 µM | [20] 82.4 µM | [16] 75.8 µM | [17] 76.4 µM | [18] 33.8 µM
inactive: [9] | [19]
